In paper PMC11062922 (Nature Chemical Biology, 2023):
Read-outs that look alike come from different tables or passages of the source.

Legend:
AAK1 = system: AAK1; set-up: species or system human, MV4-11 + K-562 + COLO205 + SK-N-BE2 + OVCAR-8; conditions: read-out: apparent Kd, n = 1
BMP2K = system: BMP2K; set-up: species or system human, MV4-11 + K-562 + COLO205 + SK-N-BE2 + OVCAR-8; conditions: read-out: apparent Kd, n = 1
CLK1 = system: CLK1; set-up: species or system human, MV4-11 + K-562 + COLO205 + SK-N-BE2 + OVCAR-8; conditions: read-out: apparent Kd, n = 1
CLK4 = system: CLK4; set-up: species or system human, MV4-11 + K-562 + COLO205 + SK-N-BE2 + OVCAR-8; conditions: read-out: apparent Kd; compound concentrations:100 nM and 1000 nM (sheet 'Samples'); n = 1
CSNK2A1;CSNK2A3 = system: CSNK2A1;CSNK2A3; set-up: species or system human, MV4-11 + K-562 + COLO205 + SK-N-BE2 + OVCAR-8; conditions: read-out: apparent Kd, n = 1
CSNK2A2 = system: CSNK2A2; set-up: species or system human, MV4-11 + K-562 + COLO205 + SK-N-BE2 + OVCAR-8; conditions: read-out: apparent Kd, n = 1
FLT4 = system: FLT4; set-up: species or system human, MV4-11 + K-562 + COLO205 + SK-N-BE2 + OVCAR-8; conditions: read-out: apparent Kd, n = 1
GAK = system: GAK; set-up: species or system human, MV4-11 + K-562 + COLO205 + SK-N-BE2 + OVCAR-8; conditions: read-out: apparent Kd, n = 1
MELK = system: MELK; set-up: species or system human, MV4-11 + K-562 + COLO205 + SK-N-BE2 + OVCAR-8; conditions: read-out: apparent Kd, n = 1
NUAK1 = system: NUAK1; set-up: species or system human, MV4-11 + K-562 + COLO205 + SK-N-BE2 + OVCAR-8; conditions: read-out: apparent Kd, n = 1
PRKAG1 = system: PRKAG1; set-up: species or system human, MV4-11 + K-562 + COLO205 + SK-N-BE2 + OVCAR-8; conditions: read-out: apparent Kd, n = 1
Q6ZSR9 = Q6ZSR9 (human, UniProt Q6ZSR9); set-up: species or system MV4-11 + K-562 + COLO205 + SK-N-BE2 + OVCAR-8; conditions: read-out: apparent Kd, n = 1
Chain of Q6ZSR9 (Q6ZSR9 whole entry, looked up): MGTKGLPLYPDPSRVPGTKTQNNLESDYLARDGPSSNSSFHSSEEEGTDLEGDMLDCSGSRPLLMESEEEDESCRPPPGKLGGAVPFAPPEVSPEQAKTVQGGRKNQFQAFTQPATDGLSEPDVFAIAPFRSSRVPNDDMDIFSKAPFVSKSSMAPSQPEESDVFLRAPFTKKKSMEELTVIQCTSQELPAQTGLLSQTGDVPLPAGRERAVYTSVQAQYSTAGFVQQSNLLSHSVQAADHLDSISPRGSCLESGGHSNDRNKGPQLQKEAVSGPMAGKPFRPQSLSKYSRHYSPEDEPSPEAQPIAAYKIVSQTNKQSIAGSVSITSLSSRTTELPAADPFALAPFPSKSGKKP

RET = system: RET; set-up: species or system human, MV4-11 + K-562 + COLO205 + SK-N-BE2 + OVCAR-8; conditions: read-out: apparent Kd, n = 1
SIK2 = system: SIK2; set-up: species or system human, MV4-11 + K-562 + COLO205 + SK-N-BE2 + OVCAR-8; conditions: read-out: apparent Kd, n = 1
PKN3 [1] = system: PKN3; set-up: species or system human, MV4-11 + K-562 + COLO205 + SK-N-BE2 + OVCAR-8; conditions: read-out: apparent Kd, n = 1;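 on IC50: NanoBRET target engagement in HEK293T cells transiently expressing full-length PKN3 with C-terminal NanoLuc, displacement of fluorescent tracer K5 (500 nM), BRET read after 2 h equilibration at 37 °C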
PKN3 [2] = conditions: hek293t cells
GSK3A = system: GSK3A; set-up: species or system human, MV4-11 + K-562 + COLO205 + SK-N-BE2 + OVCAR-8; conditions: read-out: apparent Kd, n = 1
GSK3B = system: GSK3B; set-up: species or system human, MV4-11 + K-562 + COLO205 + SK-N-BE2 + OVCAR-8; conditions: read-out: apparent Kd, n = 1
PAK4 = system: PAK4; set-up: species or system human, MV4-11 + K-562 + COLO205 + SK-N-BE2 + OVCAR-8; conditions: read-out: apparent Kd, n = 1
PKN1 = system: PKN1; set-up: species or system human, MV4-11 + K-562 + COLO205 + SK-N-BE2 + OVCAR-8; conditions: read-out: apparent Kd, n = 1
[3] = compound concentrations:100 nM and 1000 nM (sheet 'Samples')

Q: Which results are given for `CNC(=O)c1ccccc1Nc1nc(Nc2ccc(N3CCOCC3)cc2)ncc1Cl.Cl` [GSK1576028A]?
A: potency estimated from few doses (AAK1; [3]): 142 nM; potency estimated from few doses (BMP2K; [3]): 1140 nM; potency estimated from few doses (CLK1; [3]): 260 nM; potency estimated from few doses (CLK4): 321 nM; potency estimated from few doses (CSNK2A1;CSNK2A3; [3]): 59.3 nM; potency estimated from few doses (CSNK2A2; [3]): 24.4 nM; potency estimated from few doses (FLT4; [3]): 309 nM; potency estimated from few doses (GAK; [3]): 90.3 nM; potency estimated from few doses (MELK; [3]): 2220 nM; potency estimated from few doses (NUAK1; [3]): 92.2 nM; potency estimated from few doses (PRKAG1; [3]): 461 nM; potency estimated from few doses (Q6ZSR9; [3]): 116 nM; potency estimated from few doses (RET; [3]): 93.9 nM; potency estimated from few doses (SIK2; [3]): 611 nM

Q: What does the source list for `CCOc1nccc2c1nc(-c1nonc1N)n2CC` [SB-737198]?
A: potency estimated from few doses (PKN3 [1]; compound concentrations: 100 nM and 1000 nM (sheet 'Samples'), CATDS: 0.243522946677111): 869 nM; potency estimated from few doses (SIK2; compound concentrations: 100 nM and 1000 nM (sheet 'Samples'), CATDS: 0.197359346007206): 1500 nM; IC50 (PKN3 [2]; read-out: Average, n = 4): > 50000 nM; IC50 (PKN3 [2]; read-out: Rep 1): > 50000 nM; IC50 (PKN3 [2]; read-out: Rep 2): > 50000 nM; IC50 (PKN3 [2]; read-out: Rep 3): > 50000 nM; IC50 (PKN3 [2]; read-out: Rep 4): > 50000 nM

Q: With `CN1C[C@@H]2Cn3c(c(C4=C(c5cn(C)c6ccccc56)C(=O)NC4=O)c4ccccc43)C[C@H]2C1.Cl` [RO0320234-001] as the compound, how does the potency estimated from few doses (AAK1; [3]) read?
A: 403 nM

Q: And the potency estimated from few doses (BMP2K; [3])?
A: 933 nM

Q: And the potency estimated from few doses (CLK1; [3])?
A: 162 nM

Q: What about the potency estimated from few doses (CLK4) of the same compound?
A: 500 nM

Q: And the potency estimated from few doses (CSNK2A1;CSNK2A3; [3])?
A: 836 nM

Q: And the potency estimated from few doses (CSNK2A2; [3])?
A: 784 nM

Q: What about the potency estimated from few doses (FLT4; [3]) of the same compound?
A: 878 nM

Q: What about the potency estimated from few doses (GAK; [3]) of the same compound?
A: 186 nM

Q: What about the potency estimated from few doses (GSK3A; [3]) of the same compound?
A: 99 nM

Q: And the potency estimated from few doses (GSK3B; [3])?
A: 50.7 nM

Q: What about the potency estimated from few doses (PAK4; [3]) of the same compound?
A: 558 nM

Q: What about the potency estimated from few doses (PKN1; [3]) of the same compound?
A: 1970 nM

Q: What about the potency estimated from few doses (PKN3 [1]; [3]) of the same compound?
A: 1500 nM

Q: What about the potency estimated from few doses (PRKAG1; [3]) of the same compound?
A: 352 nM

Q: And the potency estimated from few doses (Q6ZSR9; [3])?
A: 533 nM

Q: What about the potency estimated from few doses (RET; [3]) of the same compound?
A: 371 nM

Q: And the potency estimated from few doses (SIK2; [3])?
A: 230 nM

Q: Which results are given for `CCOC(=O)N1CCC(n2cnc(-c3ccc(F)cc3)c2-c2ccnc(N)n2)CC1` [SB-219952]?
A: potency estimated from few doses (AAK1; compound concentrations: 100 nM and 1000 nM (sheet 'Samples'), CATDS: 1.33097974797153E-2): 454 nM; potency estimated from few doses (BMP2K; compound concentrations: 100 nM and 1000 nM (sheet 'Samples'), CATDS: 1.0000193686827899E-2): 867 nM; potency estimated from few doses (CLK1; compound concentrations: 100 nM and 1000 nM (sheet 'Samples'), CATDS: 1.18597213826205E-2): 578 nM; potency estimated from few doses (CSNK2A1;CSNK2A3; compound concentrations: 100 nM and 1000 nM (sheet 'Samples'), CATDS: 1.2357704080210899E-2): 529 nM; potency estimated from few doses (CSNK2A2; compound concentrations: 100 nM and 1000 nM (sheet 'Samples'), CATDS: 1.08103941261705E-2): 715 nM; potency estimated from few doses (FLT4; compound concentrations: 100 nM and 1000 nM (sheet 'Samples'), CATDS: 1.0948126782386601E-2): 694 nM; potency estimated from few doses (GAK; compound concentrations: 100 nM and 1000 nM (sheet 'Samples'), CATDS: 1.8528073728162099E-2): 245 nM; potency estimated from few doses (GSK3A; compound concentrations: 100 nM and 1000 nM (sheet 'Samples'), CATDS: 1.9129432777521899E-2): 232 nM; potency estimated from few doses (GSK3B; compound concentrations: 100 nM and 1000 nM (sheet 'Samples'), CATDS: 1.5651651675632799E-2): 331 nM; potency estimated from few doses (MELK; compound concentrations: 100 nM and 1000 nM (sheet 'Samples'), CATDS: 7.6939005676200604E-3): 1970 nM; potency estimated from few doses (NUAK1; compound concentrations: 100 nM and 1000 nM (sheet 'Samples'), CATDS: 9.2511282375558092E-3): 1070 nM; potency estimated from few doses (PAK4; compound concentrations: 100 nM and 1000 nM (sheet 'Samples'), CATDS: 1.1415940389083201E-2): 630 nM; potency estimated from few doses (PKN1; compound concentrations: 100 nM and 1000 nM (sheet 'Samples'), CATDS: 1.0348059231995501E-2): 795 nM; potency estimated from few doses (PKN3 [1]; compound concentrations: 100 nM and 1000 nM (sheet 'Samples'), CATDS: 9.8185291638943593E-3): 909 nM; potency estimated from few doses (PRKAG1; compound concentrations: 100 nM and 1000 nM (sheet 'Samples'), CATDS: 1.03550294618252E-2): 794 nM; potency estimated from few doses (Q6ZSR9; compound concentrations: 100 nM and 1000 nM (sheet 'Samples'), CATDS: 1.30827275923428E-2): 470 nM; potency estimated from few doses (RET; compound concentrations: 100 nM and 1000 nM (sheet 'Samples'), CATDS: 1.35684167881036E-2): 436 nM; potency estimated from few doses (SIK2; compound concentrations: 100 nM and 1000 nM (sheet 'Samples'), CATDS: 1.0490419954407099E-2): 769 nM

Q: Which potency estimated from few doses (AAK1; compound concentrations: 100 nM and 1000 nM (sheet 'Samples'), CATDS: 1) does the source give for `CSc1c(C2=C(c3cn(C)c4ccccc34)C(=O)NC2=O)c2ccccc2n1C` [RO0317340-000] here?
A: 1170 nM

Q: Which potency estimated from few doses (GSK3A; [3]) does the source give for `CCn1c(-c2nonc2N)nc2c(C#CC(C)(C)O)nc(OCCN)cc21.CCn1c(-c2nonc2N)nc2c(C#CC(C)(C)O)nc(OCCN)cc21.Cl.Cl` [GSK902056A] here?
A: 113 nM

Q: What about the potency estimated from few doses (GSK3B; [3]) of the same compound?
A: 136 nM

Q: What about the potency estimated from few doses (PAK4; [3]) of the same compound?
A: 677 nM

Q: What about the potency estimated from few doses (PKN1; [3]) of the same compound?
A: 85 nM

Q: And the IC50 (PKN3 [2]; read-out: Average, SD, n = 4)?
A: 99.2 nM

Q: What about the IC50 (PKN3 [2]; read-out: Rep 1) of the same compound?
A: 234 nM

Q: What about the IC50 (PKN3 [2]; read-out: Rep 2) of the same compound?
A: 56.5 nM

Q: And the IC50 (PKN3 [2]; read-out: Rep 3)?
A: 27 nM

Q: And the IC50 (PKN3 [2]; read-out: Rep 4)?
A: 79.2 nM

Q: How did the potency estimated from few doses (PKN3 [1]; [3]) turn out when `Cc1cccc(-c2nc(Nc3ccncc3)c3sccc3n2)n1` [GW869641X] was run?
A: 97.8 nM

Q: What about the IC50 (PKN3 [2]; read-out: Average, SD, n = 3) of the same compound?
A: 1580 nM

Q: And the IC50 (PKN3 [2]; read-out: Rep 1)?
A: 4190 nM

Q: What about the IC50 (PKN3 [2]; read-out: Rep 2) of the same compound?
A: 472 nM

Q: And the IC50 (PKN3 [2]; read-out: Rep 4)?
A: 87.1 nM

Q: With `Cc1cccc(Nc2nc(N[C@H]3CCCC[C@H]3N)ncc2C(N)=O)c1.Cl` [GSK986310C] as the compound, how does the potency estimated from few doses (PAK4; [3]) read?
A: 322 nM

Q: What does the source list for `CC(C)N1CCC(n2cnc(-c3ccc(F)cc3)c2-c2ccnc(N)n2)CC1` [SB-223132]?
A: potency estimated from few doses (AAK1; [3]): 730 nM; potency estimated from few doses (BMP2K; [3]): 531 nM; potency estimated from few doses (CLK1; [3]): 572 nM; potency estimated from few doses (CLK4): 686 nM; potency estimated from few doses (CSNK2A1;CSNK2A3; [3]): 1070 nM; potency estimated from few doses (CSNK2A2; [3]): 1400 nM; potency estimated from few doses (FLT4; [3]): 968 nM; potency estimated from few doses (GAK; [3]): 333 nM; potency estimated from few doses (GSK3A; [3]): 359 nM; potency estimated from few doses (GSK3B; [3]): 441 nM; potency estimated from few doses (NUAK1; [3]): 1160 nM; potency estimated from few doses (PAK4; [3]): 726 nM; potency estimated from few doses (PKN1; [3]): 1440 nM; potency estimated from few doses (PKN3 [1]; [3]): 1010 nM; potency estimated from few doses (PRKAG1; [3]): 884 nM; potency estimated from few doses (Q6ZSR9; [3]): 581 nM; potency estimated from few doses (RET; [3]): 579 nM; potency estimated from few doses (SIK2; [3]): 700 nM
